Out of some 5,500 compounds screened, about 2,000 (36%) were called active. Another 18% or so got no clear call; they are omitted. No stated cut-off is given here; in the data, active means normalized growth mostly below about 0.91 (no sharp cut-off); inconclusive means no clear call, values can overlap the other calls; inactive means mostly above about 0.92. The list shows a part of the results.
Assay: chemical genetic growth profiling, strain panel (AID 1159580);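 further: tested at 20 µM; growth read once vehicle control cultures reached saturation at 30 °C; 1 = growth at the plate median or of vehicle wells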
Settings: S. cerevisiae deletion strains, growth OD

Measured: normalized growth

C[C@H](Cc1ccc(O)c(O)c1)[C@@H](C)Cc1ccc(O)c(O)c1
active: locus YAL013W, strain DEP1, stronger effect = lower value 0.783 | locus YCL061C, strain MRC1 (second series), stronger effect = lower value 0.811 | locus YDR363W, strain ESC2, stronger effect = lower value 0.745 | locus YNL322C, strain KRE1, stronger effect = lower value 0.478 | locus YPL055C, strain LGE1, stronger effect = lower value 0.77 | locus YPL241C, strain CIN2, stronger effect = lower value 0.578
inactive: locus YAL040C, strain CLN3, stronger effect = lower value 1.07 | locus YER002W, strain NOP16, stronger effect = lower value 0.979 | locus YGR078C, strain PAC10, stronger effect = lower value 0.986 | locus YNL153C, strain GIM3, stronger effect = lower value 0.863 | locus YNL175C, strain NOP13, stronger effect = lower value 0.946 | locus YNL197C, strain WHI3, stronger effect = lower value 0.969 | locus YNL224C, strain SQS1, stronger effect = lower value 0.966 | locus YOR083W, strain WHI5 (second series), stronger effect = lower value 0.925

From PubChem BioAssay AID1159580 (chemical genetic matrix, 2015)
